# From PubChem BioAssay AID651597 (National Center for Advancing Translational Sciences (NCATS), 2012)
# Screen size: about 1,100 compounds; about 390 (35%) were called active. Not shown: some 30% with an inconclusive outcome. Calls follow the shape of the dose curve; as a rule, active = well fitted inhibition curve with a large enough effect; inconclusive = small, poorly fitted or top-dose-only effect; inactive = flat fitted curve, though single readings scatter. This is one part of the list.
# Target: Luciferin 4-monooxygenase (Photinus pyralis) (UniProt P08659)
# Experiment: qHTS of Nrf2 Activators: Hit Validation in Secondary FLuc Assay; also: nearly all actives have a fitted effect of over 65% in size
# Conditions: firefly luciferase inhibition counter-screen, luminescence; series mostly up to 57.5 µM; activity, negative = inhibition: at the top concentration
# Source text: Many diseases have some form of oxidative stress injury and ties to inflammation, causing a host of problems for the patient. The antioxidant response element (ARE) plays an important role in alleviating the harmful effects of oxidative stress. The antioxidant response element (ARE) is a transcriptional regulatory element involved in the activation of genes coding for a number of antioxidant proteins and detoxifying enzymes. These enzymes work in concert to protect tissues from oxidative insults and chemical toxicities in human hepatocytes and immune cells. The protective effects of ARE activation are primarily triggered through Nrf2 (NF-E2-related factor) binding to and activating AREs. It is known that Nrf2 controls the production of over 250 antioxidant and detoxification proteins (Hu et al., 2006), thereby protecting tissues by increasing cellular antioxidant content and suppressing inflammatory signaling pathways. The transcription factor Nrf2 is a central link between oxidative chemicals, such as phenolic antioxidants and electrophilic compounds, and the activation of ARE. Nrf2 levels are constitutively low as a consequence of its interaction with Keap1, which targets its degradation (Zipper and Mulcahy, 2002). Electrophiles react with key cysteine residues in Keap1, releasing Nrf2 and allowing its translocation to the nucleus. Once within the nucleus, Nrf2 complexes with coactivators such as p300, and binds to the AREs to induce gene transcription of cytoprotective enzymes, resulting in the prevention of toxicity. Activation of Nrf2 protects tissues by increasing cellular antioxidant content and suppressing inflammatory signaling pathways. Identifying novel and potent Nrf2 activators by using the AREc32 cell line to detect ARE activation by small molecules will lead to the identification and development of probes to study protective pathways in multiple tissues. These specific probes are essential to study the ARE pathway, and eventually to determine whether this pathway does activate genes that could protect against a host of diseases, including cardiovascular diseases, obesity, diabetes, Alzheimer's, and Parkinson's disease.
# This project's aim is to identify novel and potent Nrf2 activators by using the AREc32 cell line to detect ARE activation by small molecules, which will lead to the identification and development of probes to study the ARE pathway. In this counter assay, we aim to identify false positive as identified from this primary assay using an FLuc assay with an inhibiting read-out.
# NIH Chemical Genomics Center [NCGC]
# NIH Molecular Libraries Probe Centers Network [MLPCN]
# Assay Submitter (PI): Curtis Klaassen, University of Kansas Medical Center
# Assess whether an activator in the primary assay potentially causes such activation by inhibitor-induced stabilization of the firefly luciferase reporter enzyme by determining whether it inhibits firefly luciferase in the presence of Km concentrations of its substrates (ATP and D-luciferin).
# % is scaled to controls: 0 for no effect and ±100 for the full control effect; potency is read from the fitted curve at half-maximal effect.
Structure (SMILES),Potency,"activity, negative = inhibition"
CCOc1ccc(-n2c(O)c(N=Nc3ccc([N+](=O)[O-])cc3)c(=O)[nH]c2=O)cc1,–,-3.35% (inactive)
Cn1c(O)c(N=Nc2ccc(S(=O)(=O)N3CCOCC3)cc2)c(=O)n(C)c1=O,–,-18.4% (inactive)
Fc1cccc(F)c1-c1nc(-c2ccc(Cl)cc2)no1,2130 nM (active),–
O=C1c2ccccc2-c2cc3ccccc3cc21,4780 nM (active),–
O=C(Nc1ccc(Cl)c(Cl)c1)c1ccco1,9530 nM (active),–
NC(=O)c1c(NC(=O)c2ccccc2F)sc2c1CCC2,1350 nM (active),–
O=C(O)c1ccc([N+](=O)[O-])c([N+](=O)[O-])c1,–,-1.27% (inactive)
Clc1ccccc1Nc1ncnc(-n2cccc2)n1,2130 nM (active),–
Clc1cccc(/C=N\Nc2nccs2)c1,4780 nM (active),–
CC(=CCOc1ccc2ccc(=O)oc2c1)C1=CC(=O)C(C)(C)O1,–,-24.9% (inactive)
Cc1cccc(C(=O)Nc2nnc(SCC(=O)NCc3ccco3)s2)c1,2390 nM (active),–
